Results published in PubChem BioAssay (Tox21).
Records with an inconclusive call do not appear. A call without a number means that no potency is given here. The source made the active and inactive calls. Calls follow the shape of the dose curve; as a rule, active = well fitted cell-killing curve with a large enough effect in the repeat runs; inconclusive = weak or mixed curves; inactive = flat fitted curve, though single readings scatter.

experiment: qHTS assay to identify small molecule antagonists of the estrogen receptor beta (ER-beta) signaling pathway - cell viability counter screen (AID 1259382); details: ER-beta-UAS-bla HEK293T viability, CellTiter-Glo luminescence, 16 h; series mostly up to 92.4 µM; also: nearly all actives have a fitted effect of over 55% in size
Source text: U.S. Tox21 Program National Center for Advancing Translational Sciences [NCATS] NIH Chemical Genomics Center [NCGC] U.S. Environmental Protection Agency [EPA] National Institutes of Environmental Health Sciences [NIEHS] National Toxicology Program [NTP] U.S. Food and Drug Administration [FDA] Tox21 Assay Overview: Estrogen receptor (ER), a nuclear hormone receptor, plays an important role in development, metabolic homeostasis and reproduction. Two subtypes of ER, ER-alpha and ER-beta, have similar expression patterns with some uniqueness in both types. Endocrine disrupting chemicals (EDCs) and their interactions with steroid hormone receptors like ER causes disruption of normal endocrine function. To identify the compounds that inhibit ER signaling, an ER-beta-UAS-bla GripTite cell line (Life Technologies, Madison, WI, USA) containing a beta-lactamase reporter gene under the control of an UAS response element was used to screen Tox21 10K compound library. The cytotoxicity of the Tox21 compound library against the ER-beta-bla cell line was tested in parallel by measuring the cell viability using CellTiter-Glo assay in the same wells.
Tox21 Assay Protocol Summary: ER-beta-UAS-bla HEK293T cells were dispensed at 2,000 cells/4 uL of assay medium containing 2% charcoal stripped FBS per well into black wall/clear-bottom 1536-well plates using a Multidrop Combi (ThermoFisher Scientific, Waltham, MA) dispenser. After the assay plates were incubated at a 37C and 5% CO2 for 6 hr, 23 nL of compounds dissolved in DMSO, positive controls or DMSO only was transferred to the assay plate by a Pintool station (Kalypsys, San Diego, CA), followed by addition of 1 uL (1nM as final concentration) of 17-beta-estradiol (E2) in assay medium using a Flying Reagent Dispenser (FRD, Aurora Discovery, San Diego, CA). The plates were incubated at 37C and 5% CO2 for 16 hr. Then 1 uL of LiveBLAzer B/G FRET substrate was added using a Flying Reagent Dispenser, the plates were incubated at room temperature for 2 hours, and fluorescence intensity was measured by an Envision plate reader (PerkinElmer, Shelton, CT). For cell viability readout that measures cytotoxicity, 4 uL/well of CellTiter-Glo reagent was added into the assay plates using a FRD. After 30 min incubation at room temperature, the luminescence intensity in the plates was measured using a ViewLux (PerkinElmer) plate reader.

Row | Compound | Potency | activity change, negative = cytotoxicity
1 | CC(C)(C)C(O)/C=C/c1ccc2c(c1)OCO2 (stereo not given) | inactive | 
2 | CCCCCCCCCCCCCC(=O)OCC(O)CO (stereo not given) | inactive | 
3 | COc1ccc(/C=C/C(=O)c2ccc(OC)cc2OC)cc1 | inactive | 
4 | CCC(Cl)CC(Cl)C(Cl)C(Cl)C(Cl)C(C)Cl (stereo not given) |  | -4.67% [at 19 µM] (inactive)
5 | CC(C)(O)c1coc(S(=O)(=O)NC(=O)Nc2c3c(cc4c2CCC4)CCC3)c1 | inactive | 
6 | COC(=O)CC(C(C)=O)C(=O)OC (stereo not given) | inactive | 
7 | CCCCC[C@H](O)/C=C/[C@H]1[C@H](O)CC(=O)[C@@H]1C/C=C\CCCC(=O)O | inactive | 
8 | CCCOC(=O)c1c(Cl)c(Cl)c(Cl)c(Cl)c1C(=O)OCCC | inactive | 
9 | COc1ccc(-c2cc(C(F)F)nn2-c2ccc(S(N)(=O)=O)cc2)cc1F | inactive | 
10 | CCN(CC)c1cccc(O)c1 | inactive | 
11 | CCCCCCC(O)CCOC(C)=O (stereo not given) | inactive | 
12 | CCO[Si](C)(CCCOCC1CO1)OCC (stereo not given) | inactive | 
13 | COc1ccc(CCN(C)CCCN2CCc3cc(OC)c(OC)cc3CC2=O)cc1OC | inactive | 
14 | FC(F)(F)C(F)(F)C(F)(F)C(F)(F)CCI | inactive | 
15 | COc1ccc(C(=O)NCc2ccc(OCCN(C)C)cc2)cc1OC | inactive | 
16 | CC(=O)N[C@@H](Cc1ccc(O)cc1)C(=O)O | inactive | 
17 | Cc1ccc2nc(N)[nH]c(=O)c2c1Sc1ccncc1 | inactive | 
18 | O=C(Nc1ccc(C(=O)O)c(O)c1)c1ccccc1 | inactive | 
19 | O=C(O)c1ccc(O)cc1O | inactive | 
20 | CC(C)c1ccc(C(=O)N=C(N)N)cc1S(C)(=O)=O | inactive | 

Row | Compound | Potency | activity change, negative = cytotoxicity
21 | COC(CC(C)CCCC(C)(C)O)OC (stereo not given) | inactive | 
22 | COc1cc(C(C)=O)ccc1OCCCN1CCC(c2noc3cc(F)ccc23)CC1 | inactive | 
23 | O=C(O)/C=C/c1ccc(O)c(O)c1 | inactive | 
24 | CCC(=O)OCc1ccc(OC)cc1 | inactive | 
25 | COc1ccc(-n2nc(C(F)F)cc2-c2ccc(S(C)=O)cc2)cc1 (stereo not given) | inactive | 
26 | COC(=O)C1=C(C)NC(C)=C(C(=O)OC(C)(C)CN(C)CCC(c2ccccc2)c2ccccc2)C1c1cccc([N+](=O)[O-])c1 (stereo not given) | inactive | 
27 | Cc1ccc2c(c1[N+](=O)[O-])C(=O)c1ccccc1C2=O | inactive | 
28 | Nc1nc2ccc(OC(F)(F)F)cc2s1 | inactive | 
29 | O=c1[nH]c2cc(C(F)(F)F)c(N3CCOCC3)cc2n(CP(=O)(O)O)c1=O | inactive | 
30 | COc1cc(NS(=O)(=O)c2ccc(N)cc2)nc(C)n1 | inactive | 
31 | C=CC(=O)O | inactive | 
32 | CC(=O)NNC(C)=O | inactive | 
33 | CC(=O)C(C)=O | inactive | 
34 | c1ccc2sc(SSc3nc4ccccc4s3)nc2c1 |  | -0.0017% [at 19 µM] (inactive)
35 | CC1CCCC(=O)C1=O (stereo not given) | inactive | 
36 | Nc1ccn([C@H]2CS[C@@H](CO)O2)c(=O)n1 | inactive | 
37 | CN=C(N)NC(=O)Nc1c(C)cccc1C | inactive | 
38 | CCCCCCC(CO)CCCC (stereo not given) | inactive | 
39 | CCOC(=O)C(C)O (stereo not given) | inactive | 
40 | CC[C@@H](CO)NCCN[C@@H](CC)CO | inactive | 
